# Experimental data reported in PubChem BioAssay.
# Active and inactive are the calls of the source.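 The calls were made as follows, unless noted: active = luciferase signal above three times the same-plate solvent-only control wells; inactive = the rest.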
# Target: NAD(+) hydrolase SARM1 (Homo sapiens) (UniProt Q6SZW1)
# Assay: blocking NAD cleavage by SARM1 SAM-TIR – cell lysate, NAD-Glo luminescence (AID 1508614;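 active = compound whose remaining NAD level is above about 45 nM, limit read from the data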;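 also: higher remaining NAD means stronger inhibition of SARM1 NADase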)
# Settings: SAM-TIR HEK293T lysate NADase, at 1 µM, stronger effect = higher value
# NAD(+) hydrolase SARM1 (Homo sapiens), sequence (Q6SZW1 whole entry, looked up): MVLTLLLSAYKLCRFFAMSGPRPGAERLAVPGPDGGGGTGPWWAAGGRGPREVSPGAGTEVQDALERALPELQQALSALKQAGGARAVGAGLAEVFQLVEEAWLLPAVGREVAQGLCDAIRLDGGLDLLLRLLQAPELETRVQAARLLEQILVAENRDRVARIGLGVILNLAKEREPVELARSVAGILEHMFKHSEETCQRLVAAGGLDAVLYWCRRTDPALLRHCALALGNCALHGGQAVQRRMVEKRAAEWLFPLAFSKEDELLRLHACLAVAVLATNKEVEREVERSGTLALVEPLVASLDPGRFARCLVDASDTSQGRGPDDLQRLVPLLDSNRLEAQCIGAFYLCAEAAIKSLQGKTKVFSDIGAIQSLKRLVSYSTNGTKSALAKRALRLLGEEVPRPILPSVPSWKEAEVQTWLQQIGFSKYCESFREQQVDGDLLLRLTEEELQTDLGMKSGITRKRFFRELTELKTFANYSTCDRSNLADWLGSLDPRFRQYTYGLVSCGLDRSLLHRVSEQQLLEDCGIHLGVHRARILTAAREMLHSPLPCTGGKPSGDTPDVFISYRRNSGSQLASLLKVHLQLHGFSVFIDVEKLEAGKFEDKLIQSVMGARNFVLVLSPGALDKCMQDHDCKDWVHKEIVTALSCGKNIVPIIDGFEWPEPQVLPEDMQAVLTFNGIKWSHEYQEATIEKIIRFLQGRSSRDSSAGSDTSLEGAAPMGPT
row,Structure (SMILES),remaining NAD
1,CC[C@H]1[C@@H]2C[C@H]3[C@@H]4N(C)c5ccccc5[C@]45C[C@@H]([C@H]2[C@H]5O)N3[C@@H]1O,10 nM (inactive)
2,CN1C2CC(OC(=O)C(CO)c3ccccc3)CC1C(O)C2 (configuration not stated),10 nM (inactive)
3,NC(=O)C[S@@](=O)C(c1ccccc1)c1ccccc1,10 nM (inactive)
4,CC(N)C(O)c1ccccc1 (configuration not stated),10 nM (inactive)
5,C[N+]1([O-])[C@@H]2CC[C@H]1CC(OC(=O)C(CO)c1ccccc1)C2 (some centres not stated),10 nM (inactive)
6,CC(=O)[C@H]1CC[C@H]2[C@@H]3CC[C@@H]4C[C@H](O)CC[C@]4(C)[C@H]3CC[C@]12C,10 nM (inactive)
7,OC[C@@H](O)[C@H]1O[C@@H]2O[C@H](C(Cl)(Cl)Cl)O[C@@H]2[C@H]1O,10 nM (inactive)
8,C=CCNCCCCCCCCCC (tested in a mixture with another compound),10 nM (inactive)
9,O=c1nc(O)n(Cl)c(=O)n1Cl,10 nM (inactive)
10,CC[C@@H](c1cccc(O)c1)[C@@H](C)CN(C)C,10 nM (inactive)
11,CCN1C[C@]2(COC)[C@H](O)C[C@H](OC)[C@]34C1[C@H]([C@H](OC)[C@H]23)[C@]1(OC(C)=O)[C@H]2[C@@H](OC(=O)c3ccccc3)[C@](O)(C[C@H]24)[C@@H](OC)[C@@H]1O,10 nM (inactive)
12,COc1ccc(O)c(C(C)(C)C)c1,10 nM (inactive)
13,O=C(NN=Cc1ccc([N+](=O)[O-])o1)c1cc([N+](=O)[O-])cc([N+](=O)[O-])c1O,10 nM (inactive)
14,C=C[C@H]1CN2CC[C@H]1C[C@H]2[C@H](OC(=O)OCC)c1ccnc2ccc(OC)cc12,10 nM (inactive)

# Target: Mitogen-activated protein kinase 7 (Homo sapiens) (UniProt Q13164)
# Sequence (Q13164 whole entry, looked up, the tested form may be a part): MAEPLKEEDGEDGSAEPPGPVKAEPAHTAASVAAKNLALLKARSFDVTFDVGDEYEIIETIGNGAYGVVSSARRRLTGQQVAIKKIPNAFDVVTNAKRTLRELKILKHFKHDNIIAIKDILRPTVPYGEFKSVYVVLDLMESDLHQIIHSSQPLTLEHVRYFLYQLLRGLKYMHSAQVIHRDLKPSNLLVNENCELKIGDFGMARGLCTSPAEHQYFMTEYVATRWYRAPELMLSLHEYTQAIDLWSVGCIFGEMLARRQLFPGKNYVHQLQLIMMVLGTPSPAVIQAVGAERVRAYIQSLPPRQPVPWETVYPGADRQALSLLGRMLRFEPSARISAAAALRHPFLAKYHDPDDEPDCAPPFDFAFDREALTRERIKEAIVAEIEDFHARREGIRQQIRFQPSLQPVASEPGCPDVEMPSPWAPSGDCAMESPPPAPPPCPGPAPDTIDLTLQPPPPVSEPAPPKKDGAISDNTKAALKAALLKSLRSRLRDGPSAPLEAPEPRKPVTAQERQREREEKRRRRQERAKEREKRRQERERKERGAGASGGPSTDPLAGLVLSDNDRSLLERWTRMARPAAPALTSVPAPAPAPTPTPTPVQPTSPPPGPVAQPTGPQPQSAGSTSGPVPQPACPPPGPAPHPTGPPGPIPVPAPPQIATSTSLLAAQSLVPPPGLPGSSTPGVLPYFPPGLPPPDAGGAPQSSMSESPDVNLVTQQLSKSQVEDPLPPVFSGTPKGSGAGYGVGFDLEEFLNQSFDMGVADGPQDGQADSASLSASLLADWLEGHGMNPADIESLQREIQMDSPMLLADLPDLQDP
# Assay: Gal4-ERK5 driven luciferase induction – cell-based, HTS, primary screen (AID 1508626);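 also: luciferase driven by Gal4-ERK5 fusion binding five Gal4 sites before minimal TATA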
# Settings: HeLa Gal4-ERK5 transactivation, 18 h, at 5 µM, stronger effect = higher value
row,Structure (SMILES),luciferase signal
1,COC1=C[C@]23CCCN2CCc2cc4c(cc2[C@@H]3[C@@H]1O)OCO4,56 AU (inactive)
2,CC[C@]12C=CCN3CC[C@@]4(c5ccc(OC)cc5N(C)[C@H]4[C@@](O)(C(=O)OC)[C@@H]1OC(C)=O)[C@@H]32,44 AU (inactive)
3,CC(=O)[C@H]1CC[C@H]2[C@@H]3CC[C@H]4C[C@H](O)CC[C@]4(C)[C@H]3CC[C@]12C,24 AU (inactive)
4,CC[C@H]1[C@@H]2C[C@H]3[C@@H]4N(C)c5ccccc5[C@]45C[C@@H]([C@H]2[C@H]5O)N3[C@@H]1O,116 AU (inactive)
5,CC(C)[C@@H]1NC(=O)[C@H](C)OC(=O)[C@@H](C(C)C)NC(=O)[C@@H](C(C)C)OC(=O)[C@H](C(C)C)NC(=O)[C@H](C)OC(=O)[C@@H](C(C)C)NC(=O)[C@@H](C(C)C)OC(=O)[C@H](C(C)C)NC(=O)[C@H](C)OC(=O)[C@@H](C(C)C)NC(=O)[C@@H](C(C)C)OC1=O,36 AU (inactive)
6,CC(=O)O[C@H]1C(=O)[C@@]2(C)[C@H]([C@H](OC(=O)c3ccccc3)[C@]3(O)C[C@H](O)C(C)=C1C3(C)C)[C@]1(OC(C)=O)CO[C@@H]1C[C@@H]2O,136 AU (inactive)
7,CC(=O)OCC1=C(C(=O)O)N2C(=O)[C@@H](NC(=O)CCCC(N)C(=O)O)[C@H]2SC1 (some centres not stated),56 AU (inactive)
8,CC(=O)OC1C[C@@]2(C)[C@H](c3ccoc3)C[C@H]3O[C@]32[C@]2(C)C(=O)C(O)=C3C(C)(C)C(=O)C=C[C@]3(C)C12 (some centres not stated),12 AU (inactive)
9,C[N+]12CC[C@@]34c5ccccc5N5C(=O)CC6OCC=C(C1)[C@H](CC32)[C@@H]6C54 (some centres not stated),140 AU (inactive)
10,COc1cc([C@@H]2c3cc4c(cc3[C@@H](O)[C@H]3COC(=O)[C@H]23)OCO4)cc(OC)c1O,72 AU (inactive)
11,CCN1C[C@]2(OC(=O)c3ccccc3NC(C)=O)CC[C@H](OC)[C@]34C1[C@H](C[C@H]23)[C@@]1(O)C[C@H](OC)[C@H]2C[C@@H]4[C@]1(O)[C@H]2OC,84 AU (inactive)
12,COc1cc2c(cc1OC)[C@@H]1C(=O)c3ccc4c(c3O[C@@H]1CO2)C[C@H](C(C)C)O4,152 AU (inactive)
13,CC(=O)O[C@@H]1CC[C@@]2(C)[C@@H](CC[C@@H]3[C@@H]2CC[C@]2(C)C(=O)CC[C@@H]32)C1,28 AU (inactive)
14,CCC(C)C(=O)OC1C[C@@]2(C)[C@H](c3ccoc3)OC(=O)CC23OC2(C)OC34C(OC(=O)C(C)C)[C@@]3(O)[C@@H](OC(=O)C5(C)OC5C)[C@@]5(C)C[C@]3(O)[C@@](C)([C@H]5CC(=O)OC)C14O2 (some centres not stated),44 AU (inactive)
15,CC(=O)O[C@H]1[C@H]2[C@@H](OC(=O)Cc3ccccc3)[C@@H](C)C[C@]2(OC(C)=O)C(=O)/C(C)=C/[C@@H]2[C@H](CC[C@@]13CO3)C2(C)C,56 AU (inactive)
16,COC(=O)C1=CO[C@@H](C)[C@@H]2CN3CC[C@@]4(C(=O)Nc5ccccc54)[C@@H]3C[C@H]12,24 AU (inactive)
17,CC(=O)O[C@@H]1[C@H]2CC[C@H]3[C@@](C)(O)[C@@H]4C[C@H](O)C(C)(C)[C@@]4(O)[C@@H](O)C[C@@]13C[C@@]2(C)O,32 AU (inactive)
18,COC(=O)C1=CO[C@@H](C)[C@@H]2CN3CC[C@@]4(C(=O)Nc5ccccc54)[C@H]3C[C@H]12,32 AU (inactive)
19,CN[C@@H]1[C@@H](O)[C@@H](O[C@@H]2[C@@H](O)[C@H](O[C@H]3O[C@H]([C@@H](C)O)[C@@H](O)[C@H](O)[C@H]3N)[C@@H](N)C[C@H]2N)OC[C@]1(C)O,52 AU (inactive)
20,C[C@@H]1O[C@@H](O[C@H]2CC[C@]3(C=O)[C@H]4CC[C@]5(C)[C@@H](C6=CC(=O)OC6)CC[C@]5(O)[C@@H]4CC[C@]3(O)C2)[C@H](O)[C@H](O)[C@H]1O,4 AU (inactive)
21,CN(CC[C@H](N)CC(=O)N[C@H]1C=C[C@H](n2ccc(N)nc2=O)O[C@@H]1C(=O)O)C(=N)N,80 AU (inactive)
22,C[C@]12CCC(=O)C[C@@H]1CC[C@@H]1[C@@H]2CC[C@]2(C)C(=O)CC[C@@H]12,68 AU (inactive)
23,CN1[C@H]2C[C@H](OC(=O)[C@H](CO)c3ccccc3)C[C@@H]1[C@@H](O)C2,56 AU (inactive)
24,CCN1C[C@]2(COC)[C@H](O)C[C@H](OC)[C@]34C1[C@H]([C@H](OC)[C@H]23)[C@]1(OC(C)=O)[C@H]2[C@@H](OC(=O)c3ccccc3)[C@](O)(C[C@H]24)[C@@H](OC)[C@@H]1O,16 AU (inactive)
25,CC(C)c1cc2c(c(O)c1O)[C@@]1(C(=O)O)CCCC(C)(C)[C@@H]1CC2,52 AU (inactive)
26,C[C@@H]1CC[C@@]2(OC1)O[C@H]1[C@@H](O)[C@H]3[C@@H]4CC[C@H]5C[C@@H](O[C@@H]6O[C@H](CO)[C@H](O[C@@H]7O[C@H](CO)[C@@H](O)[C@H](O[C@@H]8OC[C@@H](O)[C@H](O)[C@H]8O)[C@H]7O[C@@H]7O[C@H](CO)[C@H](O)[C@H](O[C@@H]8O[C@H](CO)[C@@H](O)[C@H](O)[C@H]8O)[C@H]7O)[C@H](O)[C@H]6O)[C@H](O)C[C@]5(C)[C@H]4CC[C@]3(C)[C@H]1[C@@H]2C,48 AU (inactive)
27,CC[C@@H](C)C(=O)O[C@H]1[C@H](O)[C@H]2[C@@H](CN3C[C@@H](C)CC[C@H]3[C@@]2(C)O)[C@@H]2C[C@]34O[C@]5(O)[C@@H](OC(=O)[C@](C)(O)[C@@H](C)O)CC[C@@]3(C)[C@@H]5[C@@H](OC(C)=O)[C@@H](OC(C)=O)[C@H]4[C@@]21O,88 AU (inactive)
28,C=C[C@H]1CN2CC[C@H]1C[C@H]2[C@H](OC(=O)OCC)c1ccnc2ccc(OC)cc12,28 AU (inactive)
